# Shown are actives, neighbours in structure and some others; about 27% of the full set was active somewhere.
# CYP2C19 activ: human CYP2C19 activators, primary screen, biochemical, luminescence | Cytochrome P450 2C19 (Homo sapiens), P33261 | recombinant CYP2C19, luciferin-H EGE luminescence; hits give high values; 0 = fully inhibited enzyme, 1 = untreated enzyme | activation factor at 5 µM | 96,000 tested, under 10 active;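 active = activation factor of at least 2 at 5 µM in the primary screen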;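 note: 0 = wells with 2.5 mM tranylcypromine and 1 = vehicle-only wells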
# EphB4 antag: EphB4-ephrin-B2 interaction antagonists, primary screen, biochemical, TNYL-RAW peptide probe, fluorescence polarization | EphB4 LBD / TNYL-RAW-Alexa532 peptide | inhibition, % at 7 µM | AID 720, 2007 | 0.15% of 97,000 active | Ephrin type-B receptor 4 (Homo sapiens), P54760;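 active = inhibition above the screen-wide mean inhibition plus 3 SD, cut at about 15% in these data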;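 note: 0% = DMSO wells and 100% = excess unlabeled TNYL-RAW peptide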
# CYP2C19 inh: blockers of cytochrome P450 2C19 activity – biochemical, luminescence, ADME assay, primary screen | CYP2C19 Supersomes, luciferin-H EGE luminescence, 30 min | 21% of 96,000 active | AID 778, 2007 | P33261 | inhibition, % at 5 µM;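 active = CYP2C19 inhibition above a set limit at 5 µM in the primary screen, cut at about 50% in these data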;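 note: plate controls were negative control wells for no effect and 2.5 mM tranylcypromine positive control for full effect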
# CYP2C9 activ: human CYP2C9 activators, primary screen, biochemical, luminescence; Cytochrome P450 2C9 (Homo sapiens), P11712; recombinant CYP2C9, luciferin-H conversion; hits give high values; factor 1 = untreated enzyme, 0 = blocked; activation factor at 5 µM; 1.4% of 96,000 active;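 active = activation factor of 2 or more for CYP2C9 at a 5 µM dose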;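 note: 0 = sulfaphenazole-blocked wells and 1 = vehicle-only wells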
# Target sequence (P11712 whole entry, looked up): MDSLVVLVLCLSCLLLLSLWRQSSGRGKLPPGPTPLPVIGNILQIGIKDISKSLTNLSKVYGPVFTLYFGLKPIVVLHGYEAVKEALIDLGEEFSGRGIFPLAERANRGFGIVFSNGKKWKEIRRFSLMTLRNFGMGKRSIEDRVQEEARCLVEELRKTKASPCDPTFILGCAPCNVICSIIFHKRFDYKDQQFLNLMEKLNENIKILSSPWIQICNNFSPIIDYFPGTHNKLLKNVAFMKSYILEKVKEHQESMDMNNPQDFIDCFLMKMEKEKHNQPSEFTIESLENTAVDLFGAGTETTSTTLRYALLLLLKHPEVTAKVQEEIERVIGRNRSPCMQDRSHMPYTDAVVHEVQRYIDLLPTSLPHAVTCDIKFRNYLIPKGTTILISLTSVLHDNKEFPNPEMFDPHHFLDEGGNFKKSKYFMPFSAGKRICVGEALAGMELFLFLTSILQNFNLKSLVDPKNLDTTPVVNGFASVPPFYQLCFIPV
# CYP2C9 inh: blockers of cytochrome P450 2C9 activity – biochemical, luminescence, ADME assay, primary screen; CYP2C9 Supersomes, luciferin-H conversion; inhibition, % at 5 µM; 20% of 96,000 active; AID 777, 2007;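 active = blocking of liver enzyme CYP2C9 beyond about 50% at 5 µM, limit read from the data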
# Active calls of the source: *; . = no result given.
SMILES,CYP2C19 activ,EphB4 antag,CYP2C19 inh,CYP2C9 activ,CYP2C9 inh
Nc1nc2nc(-c3ccccc3)cc(=O)n2[nH]1,0.9,1.4,11.5,1,1.0
CC1CCCCN1C(=O)Cc1ccc(Cl)cc1 (configuration not stated),0,-3.5,96.0*,0.7,31.3
O=C(Nc1cccc(Br)c1)c1ccc2nc(N3C(=O)CCC3=O)sc2c1,0.8,5.1,15.4,0.9,5.7
Cc1cc(C(=O)CSc2nnnn2-c2ccccc2)c(C)n1CCc1ccccc1,0.5,-2.7,50.5*,1.1,-5.5
CS(=O)(=O)N(CCc1ccccc1)CC(=O)NCc1ccncc1,0,-2.6,99.8*,0,98.6*
CCOc1ccccc1-c1cc(C(=O)N/N=C/c2ccc3c(c2)OCO3)c2ccccc2n1,0.5,5.1,50.2*,0.1,91.2*
c1ccc(-c2nc(N3CCNCC3)nc3ccccc23)cc1,1,3.1,2.9,0.9,9.4
Cn1c(SCC(=O)Nc2ccc3nc(SCC(=O)N4CCCC4)sc3c2)nnc1-c1ccccc1,0.8,-1.6,19.7,0.6,43.1
COC(=O)c1ccc(C2CC(=O)NC3=C2C(=O)CCC3)cc1 (configuration not stated),0.9,6.8,8.7,1.1,-9.3
Cc1ccc(Nc2nnc(SCC(=O)Nc3ccc(S(=O)(=O)N4CCOCC4)cc3)s2)cc1,1.2,-3.4,-20.4,0.3,74.4*
CCOc1ccc(S(=O)(=O)Nc2cccc(Cl)c2)cc1,.,-5.9,.,.,.
O=C(C1CCCN(c2ncccn2)C1)N1CCc2ccccc21 (configuration not stated),0.2,-4.6,83.5*,0.3,71.5*
O=C(Cn1cnc2cc([N+](=O)[O-])ccc2c1=O)Nc1ccc2c(c1)CCC2,1,-1.1,3.0,1,0.3
CN(C)/C=N/c1nc2ccc3c(c2s1)CCCC3,0.2,-5.9,81.4*,0.9,7.5
Cn1c(CN2CCN(CC#N)CC2)c(C#N)c2ccccc21,0.5,-0.2,48.2,2.9*,-188.5
O=C(c1cnn2cccnc12)N1CCN(Cc2ccc3c(c2)OCO3)CC1,0.9,-4.0,11.6,1,-3.6
c1ccc(-c2cc(N3CCOCC3)nc(-c3ccccc3)n2)cc1,1,-4.6,0.7,0.9,8.3
CCOc1cc(C#N)c(NC(=O)c2ccnn2C)cc1OCC,1,.,3.0,1,0.1
CCN(CC)CCOC(=O)c1ccc(NC(=O)COc2cc(=O)n(CC)c3ccccc23)cc1,0.3,3.7,65.6*,0.5,52.0*
Cc1cc(C)c(CSc2ncc(-c3ccc([N+](=O)[O-])cc3)[nH]2)c(C)c1,0.7,4.8,34.0,0.3,65.0*
O=C(Oc1ccc2ccccc2c1Cl)N1CCCC1,0.2,-4.9,75.1*,0.7,31.3
Cc1ccccc1NC(=O)CSc1nc(N)c(C#N)c(-c2cccs2)c1C#N,0.4,-9.6,61.5*,0.5,52.6*
O=C(COc1cnc2ccccc2n1)NCCC1=CCCCC1,0.5,3.0,54.7*,0.7,28.0
CCc1cccc(NS(=O)(=O)c2ccc3c(c2)oc(=O)n3C)c1,0.3,8.1,70.5*,1.1,-11.2
O=C(COC(=O)Cc1ccc2c(c1)OCCO2)Nc1ccc(S(=O)(=O)N2CCCC2)cc1,1.2,-4.7,-17.3,0.8,24.7
SMILES,CYP2C19 activ,EphB4 antag,CYP2C19 inh,CYP2C9 activ,CYP2C9 inh
Cc1ccc(C)c(S(=O)(=O)NCc2ccc(C(=O)NCc3ccccn3)cc2)c1,0.1,2.2,88.6*,0.1,88.7*
O=C(CCn1c(=O)[nH]c2ccsc2c1=O)N1CCN(c2cccc(Cl)c2)CC1,0.6,1.1,38.3,0.3,71.4*
COc1cc(C2NC(=O)NC(C)=C2C(=O)OC(C)(C)C)ccc1OCC(N)=O (configuration not stated),1.1,7.0,-9.7,0.9,8.3
CCCn1nnc(NC(=O)c2cccc(OCc3ccccc3)c2)n1,0.5,-2.9,47.1,0.4,60.9*
CC(=O)OC1COC(N2CCc3cc(Br)c([N+](=O)[O-])cc32)C(OC(C)=O)C1OC(C)=O (configuration not stated),0.1,-4.6,88.4*,0.1,94.0*
CCCn1c(SCC(=O)NC(=O)NCc2ccco2)n[nH]c1=O,0.9,-1.9,8.6,0.8,21.1
O=C(/C=C/Sc1ccccc1)c1ccc(Cl)cc1,0.8,1.1,17.2,1.3,-25.6
CC1C2=C(CCCC2=O)N(c2cccc3ccccc23)C2=C1C(=O)CCC2,.,-3.0,.,.,.

# Screens: PubChem BioAssay, several laboratories
